# Source: the supplement of paper PMC12067093, “Discovery and optimisation of a covalent ligand for TRIM25 and its application to targeted protein ubiquitination” (Chemical Science, 2025)
# About 21,000 targets were measured; listed, in parts, are those with the largest changes and a random draw of the rest.
# Compound: CC1Cc2ccccc2N1C(=O)C1CCCN(C1)C(=O)CCl (mixture of isomers) [TRIM25 ligand 11 (diastereomer mixture)]
# Assay: probe-labelled cysteine peptide fold change vs DMSO (competition) (log2 fold change); higher = less target engagement (more negative = stronger competition)
# Details: THP-1, incubation time: 4 h
# 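Note: competitive chemoproteomic profiling in live THP-1 cells with an iodoacetamide desthiobiotin (IA-DTB) probe, comparing probe-labelled peptide intensities in compound-treated cells against DMSO-treated controls.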
# Chain of UniProt P62316 (P62316 whole entry, looked up): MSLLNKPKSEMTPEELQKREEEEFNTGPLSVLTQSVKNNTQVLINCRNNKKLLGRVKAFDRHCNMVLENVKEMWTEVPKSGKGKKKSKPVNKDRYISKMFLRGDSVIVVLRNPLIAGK
# Chain of UniProt Q9Y3I0 (Q9Y3I0 whole entry, looked up): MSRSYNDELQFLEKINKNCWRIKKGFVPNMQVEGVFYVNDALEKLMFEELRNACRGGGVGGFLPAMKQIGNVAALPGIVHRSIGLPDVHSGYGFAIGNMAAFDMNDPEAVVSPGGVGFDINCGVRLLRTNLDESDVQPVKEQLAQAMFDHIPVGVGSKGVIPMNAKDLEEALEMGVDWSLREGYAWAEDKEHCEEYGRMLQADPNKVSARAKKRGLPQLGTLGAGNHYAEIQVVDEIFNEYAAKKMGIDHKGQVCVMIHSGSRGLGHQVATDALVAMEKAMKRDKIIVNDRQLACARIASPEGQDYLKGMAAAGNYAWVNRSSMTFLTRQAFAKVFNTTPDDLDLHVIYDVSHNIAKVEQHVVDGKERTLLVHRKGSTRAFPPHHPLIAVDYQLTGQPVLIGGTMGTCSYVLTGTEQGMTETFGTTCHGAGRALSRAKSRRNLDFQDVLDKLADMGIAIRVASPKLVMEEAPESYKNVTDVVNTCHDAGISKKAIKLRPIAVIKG
# Chain of UniProt Q9Y5X3 (Q9Y5X3 whole entry, looked up): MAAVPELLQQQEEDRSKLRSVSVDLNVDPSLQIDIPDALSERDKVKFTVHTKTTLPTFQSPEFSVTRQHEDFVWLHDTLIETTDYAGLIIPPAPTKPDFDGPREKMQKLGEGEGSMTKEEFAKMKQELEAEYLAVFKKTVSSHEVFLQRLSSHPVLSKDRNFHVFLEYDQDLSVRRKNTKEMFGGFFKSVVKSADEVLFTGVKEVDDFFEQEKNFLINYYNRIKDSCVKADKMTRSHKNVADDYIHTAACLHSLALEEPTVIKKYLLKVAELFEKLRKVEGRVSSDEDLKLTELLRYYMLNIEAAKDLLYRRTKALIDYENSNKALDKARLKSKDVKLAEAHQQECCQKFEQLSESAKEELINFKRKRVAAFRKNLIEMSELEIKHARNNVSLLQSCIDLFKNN
# Chain of UniProt O95197 (O95197 whole entry, looked up): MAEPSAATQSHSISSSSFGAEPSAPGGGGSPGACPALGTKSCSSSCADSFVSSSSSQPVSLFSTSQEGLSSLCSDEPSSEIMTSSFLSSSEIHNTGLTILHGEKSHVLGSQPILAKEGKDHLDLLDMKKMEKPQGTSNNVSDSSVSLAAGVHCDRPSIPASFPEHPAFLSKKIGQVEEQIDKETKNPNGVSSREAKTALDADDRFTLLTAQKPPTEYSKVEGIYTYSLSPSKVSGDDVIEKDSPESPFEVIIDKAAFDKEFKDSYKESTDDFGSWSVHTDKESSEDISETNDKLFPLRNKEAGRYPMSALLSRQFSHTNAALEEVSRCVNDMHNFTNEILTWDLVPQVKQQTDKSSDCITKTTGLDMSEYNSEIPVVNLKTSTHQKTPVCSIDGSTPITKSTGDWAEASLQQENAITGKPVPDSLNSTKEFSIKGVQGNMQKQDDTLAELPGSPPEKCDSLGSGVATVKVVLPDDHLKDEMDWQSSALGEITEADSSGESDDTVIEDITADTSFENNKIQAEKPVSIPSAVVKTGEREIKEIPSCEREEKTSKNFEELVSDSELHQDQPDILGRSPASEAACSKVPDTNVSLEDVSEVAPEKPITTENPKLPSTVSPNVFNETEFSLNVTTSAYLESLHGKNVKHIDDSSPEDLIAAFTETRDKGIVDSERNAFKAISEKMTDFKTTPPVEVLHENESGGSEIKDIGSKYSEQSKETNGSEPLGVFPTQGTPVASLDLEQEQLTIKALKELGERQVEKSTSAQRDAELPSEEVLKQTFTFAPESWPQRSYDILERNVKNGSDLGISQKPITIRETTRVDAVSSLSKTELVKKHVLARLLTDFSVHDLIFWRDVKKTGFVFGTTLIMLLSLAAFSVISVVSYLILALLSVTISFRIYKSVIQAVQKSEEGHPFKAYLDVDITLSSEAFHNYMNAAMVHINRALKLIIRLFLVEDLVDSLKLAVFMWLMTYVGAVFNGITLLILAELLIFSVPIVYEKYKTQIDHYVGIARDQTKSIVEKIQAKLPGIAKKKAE
# Chain of UniProt Q9BVQ7 (Q9BVQ7 whole entry, looked up): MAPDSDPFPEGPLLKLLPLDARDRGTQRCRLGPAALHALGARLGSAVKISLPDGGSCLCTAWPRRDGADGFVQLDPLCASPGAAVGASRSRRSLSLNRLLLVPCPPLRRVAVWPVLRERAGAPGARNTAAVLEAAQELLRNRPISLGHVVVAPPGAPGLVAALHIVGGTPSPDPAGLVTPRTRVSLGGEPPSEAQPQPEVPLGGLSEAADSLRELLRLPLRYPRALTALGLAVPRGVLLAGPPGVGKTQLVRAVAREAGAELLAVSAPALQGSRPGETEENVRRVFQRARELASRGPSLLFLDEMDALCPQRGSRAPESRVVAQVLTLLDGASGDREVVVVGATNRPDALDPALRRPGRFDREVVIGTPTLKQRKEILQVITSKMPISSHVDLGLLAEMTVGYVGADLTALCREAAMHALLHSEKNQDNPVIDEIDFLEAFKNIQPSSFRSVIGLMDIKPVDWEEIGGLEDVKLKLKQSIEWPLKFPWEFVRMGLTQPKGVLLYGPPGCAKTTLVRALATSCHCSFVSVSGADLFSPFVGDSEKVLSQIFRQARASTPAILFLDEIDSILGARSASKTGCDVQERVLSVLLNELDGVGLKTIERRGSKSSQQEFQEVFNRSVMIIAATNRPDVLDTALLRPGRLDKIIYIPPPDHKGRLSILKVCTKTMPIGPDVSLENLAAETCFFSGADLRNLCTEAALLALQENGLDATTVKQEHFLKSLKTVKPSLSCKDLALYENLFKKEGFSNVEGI
# Chain of UniProt P51531 (P51531 whole entry, looked up): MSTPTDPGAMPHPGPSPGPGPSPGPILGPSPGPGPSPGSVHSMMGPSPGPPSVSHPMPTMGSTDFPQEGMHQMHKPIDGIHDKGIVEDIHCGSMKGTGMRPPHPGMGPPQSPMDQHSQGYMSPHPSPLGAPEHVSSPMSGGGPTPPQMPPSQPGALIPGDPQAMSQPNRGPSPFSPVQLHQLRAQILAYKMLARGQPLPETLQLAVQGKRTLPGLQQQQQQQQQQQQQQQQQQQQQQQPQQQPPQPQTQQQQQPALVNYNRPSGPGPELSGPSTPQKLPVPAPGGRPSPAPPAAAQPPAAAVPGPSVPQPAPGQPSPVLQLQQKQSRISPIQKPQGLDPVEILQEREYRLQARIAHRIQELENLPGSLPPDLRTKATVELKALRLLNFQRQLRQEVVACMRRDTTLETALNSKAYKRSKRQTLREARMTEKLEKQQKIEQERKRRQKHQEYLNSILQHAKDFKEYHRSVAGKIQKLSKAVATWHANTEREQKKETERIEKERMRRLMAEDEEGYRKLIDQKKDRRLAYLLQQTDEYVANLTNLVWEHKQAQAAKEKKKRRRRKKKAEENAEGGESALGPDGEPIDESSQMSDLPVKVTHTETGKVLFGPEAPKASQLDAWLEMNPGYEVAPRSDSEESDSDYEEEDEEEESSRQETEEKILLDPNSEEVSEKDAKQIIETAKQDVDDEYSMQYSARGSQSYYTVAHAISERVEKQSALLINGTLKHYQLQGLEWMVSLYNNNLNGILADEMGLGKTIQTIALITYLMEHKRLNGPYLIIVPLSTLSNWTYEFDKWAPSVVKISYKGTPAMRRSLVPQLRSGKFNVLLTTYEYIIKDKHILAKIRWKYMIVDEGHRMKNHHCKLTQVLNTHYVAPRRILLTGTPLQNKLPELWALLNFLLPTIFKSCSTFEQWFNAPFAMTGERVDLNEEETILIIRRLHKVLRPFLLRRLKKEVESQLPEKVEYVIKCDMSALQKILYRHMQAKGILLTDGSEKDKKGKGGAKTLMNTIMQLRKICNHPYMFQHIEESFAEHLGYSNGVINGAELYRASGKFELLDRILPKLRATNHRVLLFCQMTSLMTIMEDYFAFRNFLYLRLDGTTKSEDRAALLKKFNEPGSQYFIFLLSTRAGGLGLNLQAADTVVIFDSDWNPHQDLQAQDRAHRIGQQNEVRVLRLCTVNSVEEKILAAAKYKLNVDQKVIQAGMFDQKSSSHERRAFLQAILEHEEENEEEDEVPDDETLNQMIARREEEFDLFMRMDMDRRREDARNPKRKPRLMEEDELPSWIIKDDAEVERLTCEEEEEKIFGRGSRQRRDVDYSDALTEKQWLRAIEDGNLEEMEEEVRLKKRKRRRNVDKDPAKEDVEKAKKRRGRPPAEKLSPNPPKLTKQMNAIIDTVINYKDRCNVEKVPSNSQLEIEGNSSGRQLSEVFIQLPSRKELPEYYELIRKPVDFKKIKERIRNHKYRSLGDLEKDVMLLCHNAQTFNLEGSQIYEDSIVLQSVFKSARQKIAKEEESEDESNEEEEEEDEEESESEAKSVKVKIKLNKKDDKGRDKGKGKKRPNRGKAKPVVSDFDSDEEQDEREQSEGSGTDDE
# Chain of UniProt Q9UBX3 (Q9UBX3 whole entry, looked up): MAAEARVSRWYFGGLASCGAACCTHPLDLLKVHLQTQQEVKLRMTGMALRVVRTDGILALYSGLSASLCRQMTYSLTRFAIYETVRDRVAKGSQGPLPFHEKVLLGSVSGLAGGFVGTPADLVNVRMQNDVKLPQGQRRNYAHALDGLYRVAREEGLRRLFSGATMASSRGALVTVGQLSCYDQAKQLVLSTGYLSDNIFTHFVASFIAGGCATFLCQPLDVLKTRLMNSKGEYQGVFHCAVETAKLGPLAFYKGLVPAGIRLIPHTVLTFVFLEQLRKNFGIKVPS
# Chain of UniProt Q9Y224 (Q9Y224 whole entry): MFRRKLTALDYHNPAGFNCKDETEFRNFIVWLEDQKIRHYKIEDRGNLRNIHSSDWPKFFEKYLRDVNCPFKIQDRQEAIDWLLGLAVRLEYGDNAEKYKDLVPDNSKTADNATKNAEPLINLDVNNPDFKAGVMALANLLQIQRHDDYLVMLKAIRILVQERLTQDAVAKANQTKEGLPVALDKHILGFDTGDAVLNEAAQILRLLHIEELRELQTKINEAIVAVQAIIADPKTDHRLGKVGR
Target,probe-labelled cysteine peptide fold change (10 µM),probe-labelled cysteine peptide fold change (50 µM)
SFMBT2_Q5VUG0_796_CPPTKPEGTEDTKQEEEERLVLESNPLEWTVTDVVR (UniProt Q5VUG0),-0.043,-0.0391
SLFN11_Q7Z7L1_322_VNPFCCAVFSEAPNSWIVEDK (UniProt Q7Z7L1),0.661,0.447
RPS6KA1_Q15418_432_ETIGVGSYSECKR (UniProt Q15418),0.185,-0.833
SNX14_Q9Y5W7_593_IPVFCIDVER (UniProt Q9Y5W7),0.3,0.776
SAFB2_Q14151_224_ILDILGETCK<|>SAFB_Q15424_225_ILDILGETCK (UniProt Q15424+Q14151),-0.021,-0.165
RTCB_Q9Y3I0_485_NVTDVVNTCHDAGISK (UniProt Q9Y3I0),-0.0281,-0.0777
SEC23B_Q15437_434_GPCVSENELGVGGTSQWK (UniProt Q15437),0.0914,0.096
SLU7_O95391_445_CCHSFFK (UniProt O95391),0.132,0.191
SRCAP_Q6ZRS2_1926_IFQLSEAHGALAPVYGTEVLDFCTLPQPVASPIGPR (UniProt Q6ZRS2),0.683,0.741
SMARCD2_Q92925_298_CTLLLMLDHQPPQYK (UniProt Q92925),-0.0298,-0.00447
SMAD9_O15198_93_GLPHVIYCR<|>SMAD3_Q15796_89_GLPHVIYCR<|>SMAD2_Q99717_129_GLPHVIYCR (UniProt Q99717+Q15796+O15198),-0.076,-0.0521
SAR1A_Q9NR31_178_ELNARPMEVFMCSVLKR (UniProt Q9NR31),-0.614,-0.486
SPATA5L1_Q9BVQ7_104_LLLVPCPPLRR (UniProt Q9BVQ7),-0.0644,0.126
RTN3_O95197-3_46_SCSSSCAVHDLIFWR (UniProt O95197),-0.00795,-0.919
SH3KBP1_Q96B97_301_DCIDVGWWEGELNGRR (UniProt Q96B97),-0.0866,-0.063
SPTLC2_O15270_99_CHHATER (UniProt O15270),0.261,0.971
SMPD4_Q9NXE4_221_TSDCAYFILVDR (UniProt Q9NXE4),0.14,0.266
SPAG1_Q07617_825_EACAHLLAITAPK (UniProt Q07617),-0.0823,-0.0988
SATB2_Q9UPW6_159_IQLQSCSK (UniProt Q9UPW6),0.071,-0.00125
SEC23A_Q15436_88_LWACNFCYQR (UniProt Q15436),0.0643,0.249
SMU1_Q2TAY7_219_SHVECAR (UniProt Q2TAY7),0.194,0.11

Target,probe-labelled cysteine peptide fold change (10 µM),probe-labelled cysteine peptide fold change (50 µM)
RREB1_Q92766_291_DAMGRPFIQNNPSIPAGFHDLGFTDFSCR (UniProt Q92766),-0.104,-0.0626
SETDB1_Q15047_781_RLEECLPTGVYECNKR (UniProt Q15047),-0.124,-0.00361
RPS28_P62857_27_TGSQGQCTQVRVEFMDDTSR (UniProt P62857),-0.718,-0.281
SNRPC_P09234_25_KTHCSGR (UniProt P09234),-0.332,-0.766
SETDB1_Q15047_385_RCEWIYR (UniProt Q15047),0.156,0.176
SORBS3_O60504_482_GEHICLIR (UniProt O60504),0.12,0.166
SMC1A_Q14683_781_MNQVEDEVFEEFCR (UniProt Q14683),0.0344,0.0302
SNX5_Q9Y5X3_250_NVADDYIHTAACLHSLALEEPTVIKK (UniProt Q9Y5X3),-0.0814,-0.118
RPS5_P46782_155_VNQAIWLLCTGAR (UniProt P46782),0.00589,0.118
SLC25A10_Q9UBX3_69_TDGILALYSGLSASLCR (UniProt Q9UBX3),0.0966,0.615
SRBD1_Q8N5C6_912_SIVCLEDLQIGTVLTGK (UniProt Q8N5C6),0.0769,-0.14
SMARCA2_P51531_1016_ICNHPYMFQHIEESFAEHLGYSNGVINGAELYR (UniProt P51531),-0.0517,-0.116
SNRPD2_P62316_63_AFDRHCNMVLENVK (UniProt P62316),-0.388,-0.34
RSL1D1_O76021_96_SDSEDICLFTK (UniProt O76021),-0.0174,-0.141
RTRAF_Q9Y224_19_LTALDYHNPAGFNCK (UniProt Q9Y224),0.414,0.404
SMCHD1_A6NHR9_474_RPIFECFWNGR (UniProt A6NHR9),-0.00857,0.0994
SNUPN_O95149_199_GHPFYDCQTDFR (UniProt O95149),0.47,0.00215
SAR1B_Q9Y6B6_102_NYLPAINGIVFLVDCADHER (UniProt Q9Y6B6),0.177,0.151
SIAE_Q9HAT2_367_MPNTFMAVAMDLCDRDSPFGSIHPR (UniProt Q9HAT2),-0.176,-0.565
SETD3_Q86TU7_36_CSSPAPGPGK (UniProt Q86TU7),-0.0972,-0.145
